Reference: PubChem BioAssay (EPA / NIEHS)
Inconclusive results are not listed. The source made the active and inactive calls. How the source made its calls: active means hit-call score of the fitted dose curve at least 0.9, where 1 is the maximum; inconclusive means response in the unintended direction; inactive means score below 0.9. Where a SMILES comes first, the peptide text is derived from it. Bridges are numbered along the chain shown (N, C = ends). [ ]: non-standard residue; d: D form. hArg = N=C(N)NCCCC[C@H](N)C(=O)O; Mpa = O=C(O)CCS

Test system: not listed separately
Assay: TOX21_p53_BLA_p5_viability: Viability Assessment in the Tox21 HCT-116 p53 Agonism Beta-lactamase Assay, Phase 5 (AID 2283600)
Summary of the method: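 Workflow: seed 4000 cells per well, wait 5 h, add compounds (DMSO, 217-fold dilution), incubate 16 h, load CCF4-AM 2 h, add CellTiter-Glo, read luminescence after 30 min.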

For C[C@]12CC[C@@H]3c4ccc(OC(=O)c5ccccc5)cc4CC[C@H]3[C@@H]1CC[C@@H]2O, which outcome is on record?
The outcome was “inactive”.

Which outcome does the source give for CC(C)NCC(O)COc1ccccc1-n1cccc1 (stereo not given) here?
The outcome was “inactive”.

With C[C@H]1NCc2cc(-c3ccc4c(=O)c(C(=O)O)cn(C5CC5)c4c3OC(F)F)ccc21 as the compound, how does the outcome read?
The outcome was “inactive”.

Which outcome does the source give for CC(=O)N[C@@H](CC(=O)N[C@@H](CCC(=O)O)C(=O)O)C(=O)O here?
Its outcome is “inactive”.

With COc1ccc(NS(=O)(=O)c2ccc(N)cc2)nn1 as the compound, how does the outcome read?
Its outcome is “inactive”.

With O=Nc1ccc(NO)cc1 as the compound, how does the outcome read?
Its outcome is “inactive”.

With Cc1nc(-c2ccc(Cl)cc2)oc1COC(C)(C)C(=O)O as the compound, how does the outcome read?
The outcome was “inactive”.

With O=C(COCCOCCOCC(=O)Nc1c(I)cc(I)c(C(=O)O)c1I)Nc1c(I)cc(I)c(C(=O)O)c1I as the compound, how does the outcome read?
The outcome was “inactive”.

With C=CCSSSCC=C as the compound, how does the outcome read?
Its outcome is “inactive”.

For COc1ccc(CCC(=O)c2c(O)cc(O[C@@H]3O[C@H](CO)[C@@H](O)[C@H](O)[C@H]3O[C@@H]3O[C@@H](C)[C@H](O)[C@@H](O)[C@H]3O)cc2O)cc1O, which outcome is on record?
The outcome was “inactive”.

With CC(C)(C)c1ccc(C=O)cc1 as the compound, how does the outcome read?
Its outcome is “inactive”.

For C[C@H](O)C(=O)Nc1c(I)c(C(=O)NC(CO)CO)c(I)c(C(=O)NC(CO)CO)c1I, which outcome is on record?
Its outcome is “inactive”.

With CC(C)(C)C(=O)OCC(=O)[C@H]1CC[C@H]2[C@@H]3CCC4=CC(=O)CC[C@]4(C)[C@H]3CC[C@]12C as the compound, how does the outcome read?
Its outcome is “inactive”.

With Cn1cnc2ncnc(N)c21 as the compound, how does the outcome read?
The outcome was “inactive”.

For CC1CCCC(C)N1NC(=O)c1ccc(Cl)c(S(N)(=O)=O)c1 (stereo not given), which outcome is on record?
The outcome was “inactive”.

Which outcome does the source give for Clc1ccc2nsnc2c1NC1=NCCN1 here?
Its outcome is “inactive”.

With CC(C)CCC[C@@H](C)[C@H]1CC(=O)C2=C3CC[C@H]4C[C@@H](O)CC[C@]4(C)[C@H]3CC[C@@]21C as the compound, how does the outcome read?
The outcome was “inactive”.

With CC1=C(/C=C/C(C)=C/C=C/C(C)=C/C=C/C=C(C)/C=C/C=C(C)/C=C/C2=C(C)C(=O)CCC2(C)C)C(C)(C)CCC1=O as the compound, how does the outcome read?
Its outcome is “inactive”.

For Nc1nc(NC2CC2)c2ncn([C@H]3C=C[C@@H](CO)C3)c2n1, which outcome is on record?
Its outcome is “inactive”.

Biological target: Cellular tumor antigen p53 (Homo sapiens) (UniProt P04637)
Sequence (P04637 whole entry, looked up): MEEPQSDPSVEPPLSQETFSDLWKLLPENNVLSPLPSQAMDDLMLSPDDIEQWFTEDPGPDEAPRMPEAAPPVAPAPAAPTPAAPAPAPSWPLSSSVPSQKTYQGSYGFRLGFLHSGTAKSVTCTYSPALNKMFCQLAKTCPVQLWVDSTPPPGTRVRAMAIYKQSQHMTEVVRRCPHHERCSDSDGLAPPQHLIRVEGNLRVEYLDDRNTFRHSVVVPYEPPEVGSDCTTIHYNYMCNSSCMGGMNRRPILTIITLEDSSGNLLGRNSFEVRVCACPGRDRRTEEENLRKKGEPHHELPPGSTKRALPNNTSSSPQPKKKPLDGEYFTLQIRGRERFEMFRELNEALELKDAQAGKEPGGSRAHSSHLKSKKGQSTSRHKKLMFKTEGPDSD
Assay: TOX21_p53_BLA_p4_ratio: Tox21 HCT-116 p53 Agonism Beta-lactamase Assay, Ratio, Phase 4 (AID 2283601)
Summary of the method: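 HCT116 cells carrying an inducible beta-lactamase reporter were plated at 4000 cells/well, rested 5 h, then exposed to compounds in DMSO (217-fold dilution) for 16 h at 37C. CCF4-AM substrate was loaded 2 h at room temperature; 460/530 nm emission ratio scored gain-of-signal versus DMSO.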

Which outcome does the source give for C[C@@H](O)C(=O)O here?
Its outcome is “inactive”.

For NC(=O)[C@@H]1CSSCCC(=O)N[C@@H](CCCCN=C(N)N)C(=O)NCC(=O)N[C@@H](CC(=O)O)C(=O)N[C@H](Cc2c[nH]c3ccccc23)C(=O)N2CCC[C@H]2C(=O)N1 ([Mpa][hArg]GD[dW]PC-NH2; disulfide 1-7), which outcome is on record?
Its outcome is “inactive”.

With OCC1(CO)COC(C(Cl)(Cl)Cl)OC1 as the compound, how does the outcome read?
Its outcome is “inactive”.

Which outcome does the source give for CC(C)NCC(O)COc1ccccc1-n1cccc1 (stereo not given) here?
The outcome was “inactive”.

For OCC(O)CN1CCN(c2ccccc2)CC1 (stereo not given), which outcome is on record?
The outcome was “inactive”.

With Nc1ccc(Cl)cc1[N+](=O)[O-] as the compound, how does the outcome read?
Its outcome is “inactive”.

For CCCCNC(=O)NCCCC, which outcome is on record?
Its outcome is “inactive”.

For CC(=O)N[C@@H](CC(=O)N[C@@H](CCC(=O)O)C(=O)O)C(=O)O, which outcome is on record?
Its outcome is “inactive”.

Which outcome does the source give for COc1ccc(NS(=O)(=O)c2ccc(N)cc2)nn1 here?
Its outcome is “inactive”.

Which outcome does the source give for O=Nc1ccc(NO)cc1 here?
Its outcome is “inactive”.

For Cc1nc(-c2ccc(Cl)cc2)oc1COC(C)(C)C(=O)O, which outcome is on record?
Its outcome is “inactive”.

For C=CCSSSCC=C, which outcome is on record?
Its outcome is “inactive”.

With CC(C)C[C@@H](N)C(=O)O as the compound, how does the outcome read?
The outcome was “inactive”.

With COc1ccc(CCC(=O)c2c(O)cc(O[C@@H]3O[C@H](CO)[C@@H](O)[C@H](O)[C@H]3O[C@@H]3O[C@@H](C)[C@H](O)[C@@H](O)[C@H]3O)cc2O)cc1O as the compound, how does the outcome read?
The outcome was “inactive”.

With CC(C)(C)c1ccc(C=O)cc1 as the compound, how does the outcome read?
The outcome was “inactive”.

For CCOc1ccc2ccccc2c1C(=O)N[C@@H]1C(=O)N2[C@@H]1SC(C)(C)[C@@H]2C(=O)O, which outcome is on record?
Its outcome is “inactive”.

For C[C@H](O)C(=O)Nc1c(I)c(C(=O)NC(CO)CO)c(I)c(C(=O)NC(CO)CO)c1I, which outcome is on record?
Its outcome is “inactive”.

Which outcome does the source give for CC(C)(C)C(=O)OCC(=O)[C@H]1CC[C@H]2[C@@H]3CCC4=CC(=O)CC[C@]4(C)[C@H]3CC[C@]12C here?
The outcome was “inactive”.

For Cn1cnc2ncnc(N)c21, which outcome is on record?
Its outcome is “inactive”.

For Cc1ccccc1C(=O)O, which outcome is on record?
The outcome was “inactive”.

For Clc1ccc2nsnc2c1NC1=NCCN1, which outcome is on record?
Its outcome is “inactive”.

For CC(C)CCC[C@@H](C)[C@H]1CC(=O)C2=C3CC[C@H]4C[C@@H](O)CC[C@]4(C)[C@H]3CC[C@@]21C, which outcome is on record?
Its outcome is “inactive”.

Which outcome does the source give for CC1=C(/C=C/C(C)=C/C=C/C(C)=C/C=C/C=C(C)/C=C/C=C(C)/C=C/C2=C(C)C(=O)CCC2(C)C)C(C)(C)CCC1=O here?
The outcome was “inactive”.

For C[N+](C)(C)CC(O)CCl (stereo not given), which outcome is on record?
The outcome was “inactive”.

Which outcome does the source give for C=CC(=O)OCCOCCOC(=O)C=C here?
The outcome was “inactive”.

With NC[C@H]1O[C@H](O[C@H]2[C@H](O)[C@@H](O[C@H]3O[C@H](CO)[C@@H](O)[C@H](N)[C@H]3O)[C@H](N)C[C@@H]2N)[C@H](N)[C@@H](O)[C@@H]1O as the compound, how does the outcome read?
The outcome was “inactive”.
